Assay [1] in a line: antimalarial activity against Dd2 strain (AID 2302;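 active means growth inhibition above 50% at the single 2 µM test dose, taken to imply half-maximal potency below 2 µM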;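 further: 0% = DMSO untreated growth and 100% = chloroquine plus artemisinin killed control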). As to conditions: P. falciparum Dd2 in RBCs, LDH growth readout, 72 h; at 2 µM; stronger effect = higher value.
Assay [2] can be described thus: HepG2 cytotoxicity, primary screen, cytotoxicity control for P. falciparum antimalarial project, cell-based, ATP luminescence (AID 2303;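 active means inhibition above 50%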;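 further: 0% = DMSO wells and 100% = digitonin-killed cells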). The conditions noted are these: HepG2 viability, 24-48 h, at 10 µM, stronger effect = higher value.
For assay [3], the target named is L-lactate dehydrogenase (Plasmodium falciparum (isolate CDC / Honduras)) (UniProt Q27743). Briefly: PfLDH activity inhibition – cell lysate, 3D7 strain, counter-screen for P. falciparum growth inhibition project (AID 2304).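 Further: 0% = vehicle and 100% = reference inhibitor.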 As to conditions: P. falciparum 3D7 crude extract, LDH APAD/NBT absorbance; at 2 µM; stronger effect = higher value. A general note: A counterscreen serves to expose hits that act by an unwanted route or on another target.

Assay [4] can be described thus: inhibition of 3D7 malaria parasite growth – strain 3D7 (AID 2306).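 Further: 0% = DMSO wells and 100% = chloroquine plus artemisinin control wells.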 The conditions noted are these: P. falciparum 3D7 erythrocytic growth, LDH absorbance, 72 h; at 2 µM; stronger effect = higher value.
Assay [5] addresses Calcium-dependent protein kinase 1 (Plasmodium falciparum (isolate 3D7)) (UniProt P62344). Description: PfCDPK1 kinase inhibitors, biochemical, TCAMS library (AID 1159585; cut-off not given, nearly all actives have IC50 up to about 0.98 µM;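 further: inhibitors leave more ATP so luminescence rises with inhibition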). The conditions noted are these: recombinant PfCDPK1, Kinase-Glo ATP depletion luminescence. In general terms: Kinase-Glo measures the ATP left after a reaction by luminescence.
Assay [6] deals with Plasmodium falciparum protein kinase 6 (PK6, PF3D7_1337100) (UniProt Q8IDW1). Briefly: PfPK6 kinase inhibitors, biochemical, TCAMS library (AID 1159586). The conditions noted are these: recombinant PfPK6, Kinase-Glo ATP depletion luminescence.
The target of assay [7] is Protein kinase 7 (PK7), Plasmodium falciparum 3D7 (PF3D7_0213400) (UniProt Q7YTF7). Description: inhibition of Plasmodium PK7 catalytic activity – biochemical, TCAMS antimalarial set, Kinase-Glo luminescence (AID 1159587). The conditions noted are these: recombinant PfPK7, Kinase-Glo ATP depletion luminescence.
In assay [8] the target is Calcium-dependent protein kinase 4 (Plasmodium falciparum (isolate 3D7)) (UniProt Q8IBS5). Description: PfCDPK4 kinase inhibitors, biochemical, TCAMS library (AID 1159588; cut-off not given, nearly all actives have IC50 up to about 0.91 µM). As to conditions: recombinant PfCDPK4, Kinase-Glo ATP depletion luminescence.

A number with no mark means an inactive call. For part of these data: Results with a measured potency or affinity are listed apart. Calls of active or inactive are those of the source. Unless noted, how the calls were made is not given here.

Plasmodium falciparum protein kinase 6 (PK6, PF3D7_1337100), sequence (Q8IDW1 1-305): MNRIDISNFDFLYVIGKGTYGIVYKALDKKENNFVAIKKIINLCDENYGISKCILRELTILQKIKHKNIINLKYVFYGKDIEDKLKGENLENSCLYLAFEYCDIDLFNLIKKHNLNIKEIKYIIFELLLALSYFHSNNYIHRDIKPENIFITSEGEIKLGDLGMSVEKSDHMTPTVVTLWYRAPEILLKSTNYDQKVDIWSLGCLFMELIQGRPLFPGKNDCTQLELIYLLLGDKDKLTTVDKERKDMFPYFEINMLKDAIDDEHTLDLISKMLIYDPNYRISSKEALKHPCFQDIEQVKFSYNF
Calcium-dependent protein kinase 1 (Plasmodium falciparum (isolate 3D7)), sequence (P62344 whole entry, looked up): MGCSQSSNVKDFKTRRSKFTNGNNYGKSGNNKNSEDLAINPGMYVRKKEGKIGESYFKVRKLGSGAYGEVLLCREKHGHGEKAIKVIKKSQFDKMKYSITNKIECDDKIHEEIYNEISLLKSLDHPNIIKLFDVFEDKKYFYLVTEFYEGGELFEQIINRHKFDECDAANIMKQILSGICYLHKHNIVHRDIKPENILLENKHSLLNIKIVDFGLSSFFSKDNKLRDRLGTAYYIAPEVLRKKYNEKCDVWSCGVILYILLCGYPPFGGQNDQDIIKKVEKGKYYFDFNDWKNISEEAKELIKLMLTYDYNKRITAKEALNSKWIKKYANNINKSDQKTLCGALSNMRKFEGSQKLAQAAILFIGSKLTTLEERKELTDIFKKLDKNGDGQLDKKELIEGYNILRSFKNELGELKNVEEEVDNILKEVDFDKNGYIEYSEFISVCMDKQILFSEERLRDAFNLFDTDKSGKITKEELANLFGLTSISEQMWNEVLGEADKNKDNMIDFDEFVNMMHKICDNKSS
Protein kinase 7 (PK7), Plasmodium falciparum 3D7 (PF3D7_0213400), sequence (Q7YTF7 1-343): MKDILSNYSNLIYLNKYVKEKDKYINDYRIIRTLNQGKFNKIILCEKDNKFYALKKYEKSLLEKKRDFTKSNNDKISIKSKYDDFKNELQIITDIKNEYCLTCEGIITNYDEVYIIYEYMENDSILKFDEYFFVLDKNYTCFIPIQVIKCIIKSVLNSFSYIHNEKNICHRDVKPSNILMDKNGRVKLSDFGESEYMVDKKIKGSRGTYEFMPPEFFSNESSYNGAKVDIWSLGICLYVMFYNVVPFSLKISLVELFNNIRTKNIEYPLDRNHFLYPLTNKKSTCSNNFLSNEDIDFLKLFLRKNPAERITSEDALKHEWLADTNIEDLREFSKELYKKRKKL
Calcium-dependent protein kinase 4 (Plasmodium falciparum (isolate 3D7)), sequence (Q8IBS5 whole entry, looked up): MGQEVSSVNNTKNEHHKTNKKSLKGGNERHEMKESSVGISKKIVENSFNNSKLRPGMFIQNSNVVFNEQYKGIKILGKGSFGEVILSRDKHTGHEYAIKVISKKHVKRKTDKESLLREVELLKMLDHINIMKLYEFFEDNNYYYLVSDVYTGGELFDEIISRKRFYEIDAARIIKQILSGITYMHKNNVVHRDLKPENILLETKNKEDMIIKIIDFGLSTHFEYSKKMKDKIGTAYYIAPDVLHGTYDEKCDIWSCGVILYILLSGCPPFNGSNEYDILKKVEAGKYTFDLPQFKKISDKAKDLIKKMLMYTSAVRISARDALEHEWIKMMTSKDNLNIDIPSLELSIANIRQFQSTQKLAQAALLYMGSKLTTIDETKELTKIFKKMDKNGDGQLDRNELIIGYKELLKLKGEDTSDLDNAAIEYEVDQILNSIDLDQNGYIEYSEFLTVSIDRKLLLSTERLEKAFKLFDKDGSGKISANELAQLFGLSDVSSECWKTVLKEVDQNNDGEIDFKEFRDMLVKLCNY
L-lactate dehydrogenase (Plasmodium falciparum (isolate CDC / Honduras)), sequence (Q27743 whole entry, looked up): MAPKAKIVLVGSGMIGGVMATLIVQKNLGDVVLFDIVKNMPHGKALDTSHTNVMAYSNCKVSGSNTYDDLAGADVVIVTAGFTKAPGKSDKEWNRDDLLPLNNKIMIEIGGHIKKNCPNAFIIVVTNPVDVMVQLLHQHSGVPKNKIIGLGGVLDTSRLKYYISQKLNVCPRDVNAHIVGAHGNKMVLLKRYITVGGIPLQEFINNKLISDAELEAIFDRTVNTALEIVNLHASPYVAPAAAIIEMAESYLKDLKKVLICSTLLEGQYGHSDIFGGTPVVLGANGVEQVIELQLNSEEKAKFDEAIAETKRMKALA

Consider `CCN(CC)CCOc1ccc(C(O)(C#CC(O)(c2ccc(Br)cc2)c2ccc(OCCN(CC)CC)cc2)c2ccc(Br)cc2)cc1` (stereo not drawn), for which the growth inhibition in assay [1] and in assay [4] was 99% (active) in each case. In addition, the inhibition (usually the change of the read-out against control, counted positive when it falls) in assay [2] is 99% (active); in assay [3], 7%. The result in assay [5], in assay [6], in assay [7] and in assay [8] was inactive.
For the molecule `CCC(=O)c1c(C)n(-c2ncnc3c2nc(C)n3-c2ccc(C)cc2C)c2ccccc12`, the growth inhibition in assay [1] is 78% (active); in assay [4] it was 96% (active). Besides, the inhibition in assay [2] was -16%; in assay [3], -2%. Also, the outcome in assay [5], in assay [6], in assay [7] and in assay [8] was inactive.
Regarding `O=S(=O)(Nc1ccc2nccc(N3CCNCC3)c2c1)c1ccc2c(Cl)cccc2c1`, the figures for the growth inhibition in assay [1] and in assay [4] were 2% and 100% (active), respectively. Also, the inhibition in assay [2] was 11%; in assay [3], -2%. Besides, the outcome in assay [5], in assay [6], in assay [7] and in assay [8] was inactive.
In the case of `COc1ccc(CN2CCC(NCc3cccc(-n4ccnc4)c3)CC2)cc1`, the growth inhibition is 93% (active) in assay [1] and 100% (active) in assay [4]. Besides, the inhibition in assay [2] is 10%; in assay [3] it was -5%. Moreover, the outcome in assay [5], in assay [6], in assay [7] and in assay [8] was inactive.
With `CC[C@]1(C)C[C@@H](NC(=O)NC(=O)c2ccc(OC)cc2)[C@]2(C)[C@H](C)CC[C@]3(CCC(=O)[C@H]32)[C@@H](C)[C@@H]1OC(=O)NC(=O)c1ccc(OC)cc1`, the growth inhibition in assay [1] was 98% (active); in assay [4], 100% (active). Besides, the inhibition in assay [2] is 10%; in assay [3], -5%. The outcome in assay [5], in assay [6], in assay [7] and in assay [8] was inactive.
`CN1CCc2ccc(NC(=O)Nc3cccc([N+](=O)[O-])c3)cc2C1`: the growth inhibition in assay [1] was 3%; in assay [4], 87% (active). Moreover, the inhibition in assay [2] is -5%; in assay [3] it was 0%. For the same molecule, the result in assay [5], in assay [6], in assay [7] and in assay [8] was inactive.
For the molecule `CN(Cc1ccc(C#N)cc1)C1CCN(c2cc(NC(=O)c3ccc(F)cc3)ccn2)CC1`, the growth inhibition is 10% in assay [1] and 86% (active) in assay [4]. Besides, the inhibition was 24% in assay [2] and -5% in assay [3]. Besides, the outcome in assay [5], in assay [6], in assay [7] and in assay [8] was inactive.
Turning to `COc1cccc(-c2cc(C(=O)Nc3cc(Oc4ccc(O)cc4)cc([N+](=O)[O-])c3)on2)c1`, the results for the growth inhibition in assay [1] and in assay [4] were 30% and 89% (active), respectively. Moreover, the inhibition was 16% in assay [2] and 7% in assay [3]. For the same molecule, the outcome in assay [5], in assay [6], in assay [7] and in assay [8] was inactive.
In the case of `O=C(Nc1ccc(N2CCCCC2)c(Cl)c1)c1ncn[nH]1`, the growth inhibition in assay [1] and in assay [4] was 93% (active) throughout. Moreover, the inhibition in assay [2] was -4%; in assay [3], -6%. In addition, the outcome in assay [5], in assay [6], in assay [7] and in assay [8] was inactive.
For `O=C(Cc1cn(-c2ccccc2)nc1-c1ccc(Cl)cc1)Nc1nccs1`, the growth inhibition in assay [1] is 8%; in assay [4] it was 88% (active). Further, the inhibition in assay [2] was 9%; in assay [3] it was 1%. Besides, the result in assay [5], in assay [6], in assay [7] and in assay [8] was inactive.
In the case of `Cc1cccc2[nH]c(-c3cccc(-c4cccc(NC(=O)Nc5ccccc5)c4)c3)nc12`, the growth inhibition is 64% (active) in assay [1] and 101% (active) in assay [4]. Further, the values for the inhibition in assay [2] and in assay [3] were 8% and -6%, respectively. Also, the outcome in assay [5], in assay [6], in assay [7] and in assay [8] was inactive.
As for `O=C(Nc1ccc(CCN2CCC(c3nc(COCC(F)(F)F)c(-c4ccccc4)o3)CC2)cc1)c1ccc(F)cc1`, the growth inhibition in assay [1] was 3%; in assay [4], 86% (active). Further, the inhibition in assay [2] is 9%; in assay [3], 3%. For the same molecule, the result in assay [5], in assay [6], in assay [7] and in assay [8] was inactive.
In the case of `NC1CCCN(Cc2cccc(-c3ccc(-c4nc5ccc(C(F)(F)F)cc5[nH]4)cc3)c2)C1` (stereo not drawn), the growth inhibition in assay [1] was 96% (active); in assay [4], 99% (active). The inhibition was 47% in assay [2] and -3% in assay [3]. For the same molecule, the result in assay [5], in assay [6], in assay [7] and in assay [8] was inactive.
With `COc1cc2nc(NCCc3ccccc3)nc(NC(C)c3ccccc3)c2cc1OC` (stereo not drawn), the growth inhibition was 100% (active) in assay [1] and 99% (active) in assay [4]. The results for the inhibition in assay [2] and in assay [3] were 9% and 1%, respectively. The result in assay [5], in assay [6], in assay [7] and in assay [8] was inactive.
For `Brc1cc(Br)c2c(c1)C(NCCCNc1nc3ncccc3[nH]1)CCN2` (stereo not drawn), the growth inhibition is 83% (active) in assay [1] and 99% (active) in assay [4]. The inhibition in assay [2] was 5%; in assay [3], 1%. In addition, the result in assay [5], in assay [6], in assay [7] and in assay [8] was inactive.
Consider `c1ccc(CSC2=NNC(c3ccccn3)S2)cc1` (stereo not drawn), for which the growth inhibition in assay [1] was 65% (active); in assay [4] it was 80% (active). In addition, the inhibition in assay [2] is 6%; in assay [3], 0%. The outcome in assay [5], in assay [6], in assay [7] and in assay [8] was inactive.
On to `Cc1[nH]c(C)c(-c2ccc(OCc3cc(C(F)(F)F)cc(C(F)(F)F)c3)nc2)c(=O)c1Cl`, for which the figures for the growth inhibition in assay [1] and in assay [4] were 96% (active) and 98% (active), respectively. Besides, the inhibition in assay [2] is 19%; in assay [3], -1%. Further, the result in assay [5], in assay [6], in assay [7] and in assay [8] was inactive.
`Cn1cnnc1Sc1ccc(CN2CCOc3ccc(C4=CCCCC4)cc3C2)o1`: the growth inhibition in assay [1] is 97% (active); in assay [4], 98% (active). Further, the inhibition is 1% in assay [2] and 3% in assay [3]. Further, the outcome in assay [5], in assay [6], in assay [7] and in assay [8] was inactive.
Take `O=C(c1ccco1)c1cn(CCOc2ccccc2)c2ccccc12`: the results for the growth inhibition in assay [1] and in assay [4] were 10% and 98% (active), respectively. The inhibition in assay [2] is 5%; in assay [3] it was -4%. Moreover, the result in assay [5], in assay [6], in assay [7] and in assay [8] was inactive.
Consider `Cc1nnsc1C(=O)Nc1cccc(-c2ccc(-c3nc4ccc(F)cc4[nH]3)s2)c1`, for which the figures for the growth inhibition in assay [1] and in assay [4] were 22% and 89% (active), respectively. Also, the results for the inhibition in assay [2] and in assay [3] were 62% (active) and 4%, respectively. Further, the result in assay [5], in assay [6], in assay [7] and in assay [8] was inactive.
In the case of `CC[C@H]1CN(Cc2ccco2)CC[C@H]1CCCc1ccnc2ccc(O)cc12`, the growth inhibition in assay [1] is 14%; in assay [4] it was 93% (active). In addition, the inhibition in assay [2] was 31%; in assay [3], -1%. The result in assay [5], in assay [6], in assay [7] and in assay [8] was inactive.

Source of the values: PubChem BioAssay.
